# Assay results taken from article PMC12136788.
# The full ranking holds about 24,000 sequences; the median of “enrichment r” is about 0.99, and the highest 2% start at about 3.7. The entries come from a sample that favours the highest values as a whole.
# T1: UNK ZnF1-3 (human, UniProt Q9C0B0 31-174)
# T1 sequence: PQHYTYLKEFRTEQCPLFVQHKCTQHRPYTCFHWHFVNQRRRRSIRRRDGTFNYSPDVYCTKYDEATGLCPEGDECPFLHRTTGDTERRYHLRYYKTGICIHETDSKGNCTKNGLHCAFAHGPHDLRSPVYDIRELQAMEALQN
# B1: chr2:39006174:39006175:+_ENSG00000152147_ENST00000409566|hu_mus|FALSE|FALSE (ssRNA)
# RNA: GGGAGUUCUACAGUCCGACGAUCUACUCCUUCUCACAGGCUAUCACUCUCACUUCUUUAUAAACGUAAUCUUCCCAUUCUAAGGGGCUUUUCUUCAUCCAUUCGCUCAUGGUUACCAGUUGCCCAGAUUCUUUCUAGAUGACUCAACAGAGGAUUGAGCAUCA
# B2: 8805033_8805153_1671_3pUTR_ENSMUSG00000021147_ENSMUST00000021572|mouse|control|control (ssRNA)
# RNA: GGGAGUUCUACAGUCCGACGAUCAACUUGGAGCUAAGGAACAUCAGUGACUUAUUUUUCUUGUAACAGUGCAGGAAUAUUGAUGUUCCACCCAAUAGCUUGCCUAUCGAACCCACAGGUAAAUAGAUUGCAUAUGGGGUGGUCCAACAGAGGAUUGAGCAUCA
# B3: chr2:46850943:46850944:+_ENSG00000119878_ENST00000238892|hu_hu|FALSE|FALSE (ssRNA)
# RNA: GGGAGUUCUACAGUCCGACGAUCGUAGGCACAGCCCUGGCAGUAAUGAGAACCUGGUUGGUGCACAGAACUUUUACAAAUUCUACAAGUGGAGAACUUAUUCUUUCCAUAUGGAUCAAAUCUUGCUUUUUUUGAAGUCAAAGCCAACAGAGGAUUGAGCAUCA
# B4: 72481967_72485090_997_CDS_ENSMUSG00000030516_ENSMUST00000102592|mouse|control|control (ssRNA)
# RNA: GGGAGUUCUACAGUCCGACGAUCUGCUGCCAAACUAUCUUGUGAAAUUUCCUUUACAAAUAUAUGGCUGGCCAAUCGAAGACCAUAUUCUUCAUUUUUCCGAGACUUCACCAGUGUGACCUUGGUGGGCUUUGCGGGCUGACUCAACAGAGGAUUGAGCAUCA
# B5: chrX:71549400:71549401:+_ENSMUSG00000019087_ENSMUST00000019231|mus_hu|mus_mus_mus_hu_False|8_58 (ssRNA)
# RNA: GGGAGUUCUACAGUCCGACGAUCGCAGUAGGAAGAGGGAAGCUCUUCAGUCCAGUGCGCUGCAGGGUGGGAAAGCACAACCUAGACCACCGUCCCACCCUCAACCCCCCCACUGGCACAGGGUCACAUCUGGGUCAUCAAAGACAACAGAGGAUUGAGCAUCA
# B6: chr18:46664354:46664355:-_ENSMUSG00000033319_ENSMUST00000036226|mus_hu|FALSE|FALSE (ssRNA)
# RNA: GGGAGUUCUACAGUCCGACGAUCGGAAAAAACUGUAGUAGAAAUGGUUAGGACAAACAAUAAAGUAGAAACAGGGGGGAAACUUGAGAAGAGAAGAAAGAAGCAAGAAAAAAAGACUUUCAAUUGUAUAAAAUUCACAAACCACAACAGAGGAUUGAGCAUCA
# B7: chr10:112362727:112362728:-_ENSMUSG00000074748_ENSMUST00000099276|mus_mus|FALSE|FALSE (ssRNA)
# RNA: GGGAGUUCUACAGUCCGACGAUCGAUCCCAGCAUGCGAUAAUGCCAGGUAGUGGCCCCUGGGCAUGCGAUGGUGGGAACUAAUUUACUGAAGAAAAAAGCACAAACCACAGAAAAUGUAAAGAACCCCUUCCCCCUAUACACACAACAGAGGAUUGAGCAUCA
# B8: chr16:45711415:45711416:-_ENSMUSG00000022658_ENSMUST00000096057|mus_mus|FALSE|FALSE (ssRNA)
# RNA: GGGAGUUCUACAGUCCGACGAUCAUUAGGAUACGUUCUGUGAGUCAAGGAGAGAAACUUUUUGGCAAAUAAAUAAAUAAAUAAUCAAACAAACCAAGACCUUAGGGCACAGGAGGUCAGAGAGGAAAGGGAGUCUUUGCAUAGCAACAGAGGAUUGAGCAUCA
# B9: chr3:148802587:148802588:-_ENSG00000071794_ENST00000310053|hu_mus|hu_hu_hu_mus_False|18_58 (ssRNA)
# RNA: GGGAGUUCUACAGUCCGACGAUCUCCAACAACUUGUCCUCUCAUAGUUCCAAAUAAAACCAAAUCUUGCUCUUCAUCACUAGUUAGGAAGUCAUCUGGAGGAAUAAUGUCUUGGAAUUCAAAACGUGGCAAGAAAGUUGAGUACAACAGAGGAUUGAGCAUCA
# B10: chr4:128986876:128986877:-_ENSMUSG00000057236_ENSMUST00000102598|mus_mus|motif|central (ssRNA)
# RNA: GGGAGUUCUACAGUCCGACGAUCGAUGGUGAGACAGGUCAACCAAAAUGGAGAUGGCAUCAAACUAUAGUGGUCAAAGACGGACCCCUAAAAAAGCAACUUUUAUCAAGGAUUAAUUUAAUCUUAAAAACAAACACAAACUAGCAACAGAGGAUUGAGCAUCA
# B11: chrX:71549400:71549401:+_ENSMUSG00000019087_ENSMUST00000019231|mus_hu|mus_mus_mus_hu_False|8_88 (ssRNA)
# RNA: GGGAGUUCUACAGUCCGACGAUCGCAGUAGGAAGAGGGAAGCUCUUCAUCCACUGUCGCUGCAGGGUGGGAAAGCAACAACACGGACACCGUCCCACCCUCAACCCCCCCACUGGCACAGGGUCACAUCUGGGUCAUCAAAGACAACAGAGGAUUGAGCAUCA
# B12: chr4:88365945:88365946:-_ENSMUSG00000070923_ENSMUST00000094993|mus_mus|motif|central (ssRNA)
# RNA: GGGAGUUCUACAGUCCGACGAUCACUUGUAUAGCCAUUUACUAAACAAUAUCAAGCCAAACCAAAAAAAAAAAAGGGUCGGAGUUACCUUUUUGUCUAUUAACUGUAGCAAUAAGGAGAAACAAUACAAGGGGAUGAACAAGACAACAGAGGAUUGAGCAUCA
# B13: chr11:86070927:86070928:-_ENSMUSG00000018068_ENSMUST00000018212|mus_mus|FALSE|FALSE (ssRNA)
# RNA: GGGAGUUCUACAGUCCGACGAUCUGGCACCAACAGUGCCGUCGACAGAGCGAGAAUCAGAAUGGGGACACUGCAAAAAAAAAAAAAAAAGUAAAAAGGAAAGGGAAAAAAAAGGGAGAAGCAACCAGGAGAGAGGGGAAAGCACAACAGAGGAUUGAGCAUCA
# B14: chr7:97110809:97110810:-_ENSMUSG00000030619_ENSMUST00000107234|mus_mus|FALSE|FALSE (ssRNA)
# RNA: GGGAGUUCUACAGUCCGACGAUCACAAGACUUGGAAAGUAUCAAAUCGCCUAACCAUCGCACACAAUCAACAUAAUUCCUAUGUAUGUCUCUGGUAGAAAAGUCAGGAAAGUGGAUUUUCUGGGAAAUAAAUGGCCUGUUAGUCAACAGAGGAUUGAGCAUCA
# B15: chr7:141438946:141438947:+_ENSG00000106028_ENST00000265304|hu_mus|hu_hu_hu_mus_True|8_98 (ssRNA)
# RNA: GGGAGUUCUACAGUCCGACGAUCGACGAAAUACCUGACAGGUCUUCCUUCGAAACAUGGCUUCUGUUUUUCUUACAACCUAAUCUUUAGGCUUUUCCUAAAGGAAAGAAAGAAAAGAGAAAAAUGAGCAGGGGAUCAACUACACAACAGAGGAUUGAGCAUCA
# Molecular target: T1, UNK ZnF1-3
# Assay: nsRBNS (natural sequence RNA bind-n-seq); RBNS binding buffer (assumed for nsRBNS): 25 mM Tris pH 7.5, 150 mM KCl, 3 mM MgCl2, 0.01% Triton X-100, 500 ug/ml BSA, 20 U/ml SUPERase-In, 4 C; UNK is unkempt and MSI1 is Musashi-1; names of the RNAs are library labels; protein concentration not given here; high values mean tight binding
row,Binder,binding signal [enrichment R]
1,B1,0.786
2,B2,0.759
3,B3,0.978
4,B4,0.579
5,B5,1.31
6,B6,5.26
7,B7,1.77
8,B8,3.91
9,B9,1.29
10,B10,4.74
11,B11,1.14
12,B12,1.54
13,B13,8.95
14,B14,1.38
15,B15,0.543
